# Measurements as given in article PMC5540273 (PLoS ONE, 2017).
# Legend:
# Conditions in all cases: concentration: 1 μM, replicates: in singlicate; n = 1
# KIT-autoinhibited = test system: KIT-autoinhibited
# KIT = test system: KIT
# LATS1 = test system: LATS1
# LATS2 = test system: LATS2
# LCK = test system: LCK
# LIMK1 = test system: LIMK1
# LIMK2 = test system: LIMK2
# LKB1 = test system: T1, LKB1
# T1 construct: gene STK11
# LOK = test system: T2, LOK
# T2 construct: gene STK10
# JNK3 = test system: T3, JNK3
# T3 construct: gene MAPK10
# 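Note: KINOMEscan kinase panel screen.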
structure (smiles),measurement,setting,value
COc1cc2ncnc(Nc3cccc(Br)c3)c2cc1OC.Cl [GI230329],%Inh,KIT-autoinhibited,0%
same,%Inh,KIT,10%
same,%Inh,LATS1,0%
same,%Inh,LATS2,0%
same,%Inh,LCK,66%
same,%Inh,LIMK1,0%
same,%Inh,LIMK2,0%
same,%Inh,LKB1,10%
same,%Inh,LOK,36%
COc1ccc(Nc2nccc(NCCNC(=O)Nc3cc(C)ccc3C)n2)cc1 [GSK1379899],%Inh,JNK3,0%
same,%Inh,KIT-autoinhibited,0%
same,%Inh,KIT,0%
same,%Inh,LATS1,0%
same,%Inh,LATS2,0%
same,%Inh,LCK,26%
same,%Inh,LIMK1,0%
same,%Inh,LIMK2,0%
same,%Inh,LKB1,0%
same,%Inh,LOK,0%
Cc1c(Cn2c3ccccc3n3c(=O)cc(N4CCOCC4)nc23)cccc1C(F)(F)F [GSK2306394],%Inh,JNK3,4%
same,%Inh,KIT-autoinhibited,0%
same,%Inh,KIT,7%
same,%Inh,LATS1,0%
same,%Inh,LATS2,0%
same,%Inh,LCK,11%
same,%Inh,LIMK1,0%
same,%Inh,LIMK2,3%
same,%Inh,LKB1,0%
same,%Inh,LOK,0%
Cc1c(Cn2c(C)c(C)n3c(=O)cc(N4CCOCC4)nc23)cccc1C(F)(F)F [GSK2328680],%Inh,JNK3,0%
same,%Inh,KIT-autoinhibited,0%
same,%Inh,KIT,9%
same,%Inh,LATS1,86%
same,%Inh,LATS2,1%
same,%Inh,LCK,18%
same,%Inh,LIMK1,8%
same,%Inh,LIMK2,4%
same,%Inh,LKB1,18%
same,%Inh,LOK,0%
COc1cccc(NC(=O)Nc2ccc(C)c(-c3ccc(C(=O)Nc4ccncc4)cc3)c2)c1 [GSK1398474],%Inh,JNK3,26%
same,%Inh,KIT-autoinhibited,0%
same,%Inh,KIT,99.8%
same,%Inh,LATS1,0%
same,%Inh,LATS2,5%
same,%Inh,LCK,43%
same,%Inh,LIMK1,11%
same,%Inh,LIMK2,8%
same,%Inh,LKB1,0%
same,%Inh,LOK,0%
